Test results taken from PubChem BioAssay (NCI).
Compounds without any hit were thinned out: in the full panel of roughly 79,000, 15% have a hit. Cut-off read from the data, not from the text of the source: active = growth inhibition above about 70%; inactive = the rest.

Assays:
[1] = NCI Yeast Anticancer Drug Screen. Data for the rad50 strain (AID 155);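 note: 0% = growth of vehicle-only cultures of the same strain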; settings: S. cerevisiae rad50 strain growth inhibition; at 50.0 µM; active compounds read high
Procedure, shortened: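 Relative growth inhibition (compound vs vehicle) was measured in yeast with a defined repair-gene alteration.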

[2] = NCI Yeast Anticancer Drug Screen. Data for the mec2-1 strain (AID 157); settings: S. cerevisiae mec2-1 strain, at 50.0 µM, active compounds read high
Procedure, shortened: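 Growth inhibition is read against vehicle-treated controls after compound exposure of the mec2-1 yeast strain, which is defective in DNA damage repair or cell cycle control.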

[3] = NCI Yeast Anticancer Drug Screen. Data for the sgs1 mgt1 strain (AID 161);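 note: 0% = growth of cultures given vehicle only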; settings: S. cerevisiae sgs1 mgt1 strain, at 50.0 µM, active compounds read high
Procedure, shortened: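 Compounds are added to genetically altered yeast, and growth is compared with cultures given vehicle alone to give percent inhibition.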

[4] = NCI Yeast Anticancer Drug Screen. Data for the cln2 rad14 strain (AID 165);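 note: 0% = growth equal to vehicle treated cultures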; settings: S. cerevisiae cln2 rad14 strain, at 50.0 µM, active compounds read high
Procedure, shortened: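 Growth inhibition, relative to vehicle-treated controls, is the read-out. The test organism is a yeast strain with defined genetic alterations, cln2 rad14.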

[5] = NCI Yeast Anticancer Drug Screen. Data for the bub3 strain (AID 167); settings: S. cerevisiae bub3 mutant strain, at 50.0 µM, active compounds read high
Procedure, shortened: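 Screening used yeast with an engineered genetic alteration affecting cell cycle control. Compound-exposed cultures were compared with vehicle cultures, and reduced growth was taken as inhibition.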

[6] = NCI Yeast Anticancer Drug Screen. Data for the mlh1 rad18 strain (AID 175); settings: S. cerevisiae mlh1 rad18 strain growth inhibition; at 50.0 µM; active compounds read high
Procedure, shortened: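 Cells of a genetically altered yeast strain, deficient in DNA damage repair, were treated with compound. Their growth was then compared with that of vehicle-treated cultures to give inhibition.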

Measured: growth inhibition

[Cl][Sn]1([Cl])[CH2]CCCCCCCCCC[CH2][Sn]([Cl])([Cl])[CH2]CCCCCCCCCC[CH2]1
inactive: [1] -12.9% | [2] 1.2% | [3] 9.65% | [4] -12.7% | [5] -13.6% | [6] -25.5%

CN(CC#N)CC#N
inactive: [1] 19% | [2] 9.6% | [3] 8.75% | [4] -1.6% | [5] 20.1% | [6] 0.3%

OC1CSc2ccccc2-n2cccc21 (stereo not given)
inactive: [1] 25.8% | [2] 6.4% | [3] 21.8% | [4] 32.9% | [5] 6.75% | [6] 16.4%

COc1cc(/C=C\c2ccc(SC)cc2)cc(OC)c1OC
inactive: [1] 26.4% | [2] 20.6% | [3] 28.9% | [4] 15.3% | [5] 16.8% | [6] -57.9%

CCNC(=O)Nc1ccccn1
inactive: [1] -8.4% | [2] -1.55% | [3] 8.85% | [4] 0.5% | [5] -5.05% | [6] -2.4%

[O-]c1c[n+](CC[n+]2cc([O-])on2)no1
inactive: [1] 13.7% | [2] -8.45% | [3] -13.2% | [4] 40.5% | [5] -19.6% | [6] -14.7%

CC1(C)OCC(Cc2ccc3c(c2)OCO3)CO1
inactive: [1] 1.7% | [2] -11.1% | [3] -5.75% | [4] -32.2% | [5] 22.5% | [6] 2.25%

CSc1ccc(OC(=O)Nc2cc([N+](=O)[O-])ccc2F)cc1C
inactive: [1] 16.6% | [2] 11.2% | [3] 16% | [4] 12.2% | [5] 28.8% | [6] 17.1%

Cc1[nH]c2ccccc2c1C1=CC(=O)c2ccccc2C1=O
inactive: [1] 8.55% | [2] 18% | [3] 21.6% | [4] 2.6% | [5] -1% | [6] 13.8%

O=[n+]1c2c(n([O-])c3ccccc31)CCCCC2
inactive: [1] 19.6% | [2] -12.7% | [3] -1.9% | [4] -32.5% | [5] -8.35% | [6] -2.85%

O=C(c1ccccc1)c1cccc(C(=O)c2ccccc2)n1
inactive: [1] -7.5% | [2] -12.7% | [3] -17.7% | [4] 1.9% | [5] -13.8% | [6] -8.55%

O=C(Cc1ccccc1)NN1C(=O)/C(=C\c2ccccc2)SC1=Nc1ccccc1
inactive: [1] 12% | [2] -1.35% | [3] 19.3% | [4] 35.5% | [5] 9.15% | [6] 10.8%

c1cc(CSSCc2ccncc2)ccn1
inactive: [1] -15% | [2] 3.15% | [3] -19.1% | [4] -13.2% | [5] -27.6% | [6] 4.75%

CC(=O)NC1CC(=O)N(c2ccccc2)C1=O (stereo not given)
inactive: [1] 16.4% | [2] 7.8% | [3] 12.2% | [4] 5.9% | [5] -1.8% | [6] -19.1%

C=CCCCN(c1ccc(C(=O)OCC)cc1)S(=O)(=O)c1ccc(C)cc1
inactive: [1] 28.3% | [2] -11.4% | [3] 12.1% | [4] 12.7% | [5] -6.1% | [6] 4.2%

O=C(CC1C(=O)Nc2ccccc2S1(=O)=O)Nc1cc(Cl)ccc1Cl (stereo not given)
inactive: [1] 0.15% | [2] -30.8% | [3] 7.25% | [4] 15.1% | [5] 4.5% | [6] -12.3%

COc1ccc(-c2cc(=O)c3ccc(O)cc3o2)c(OC)c1OC
inactive: [1] -4.7% | [2] -10.4% | [3] -8.35% | [4] 6.65% | [5] -2.65% | [6] -1.75%

CCCCC(ON=C(C)C)C(=O)OC (stereo not given)
inactive: [1] 19.3% | [2] 31.6% | [3] -10.2% | [4] 12.1% | [5] 1.25% | [6] 24.4%

CCN(CC)CCOCCN(CC)CC
inactive: [1] 4.15% | [2] -2.2% | [3] -5.25% | [4] -44.8% | [5] 0.1% | [6] 9.55%

Cc1cc2c(=O)cc(-c3ccc(C(=O)O)cc3)oc2c(C(N)=O)c1C
inactive: [1] 4.15% | [2] 14.9% | [3] 23.6% | [4] 23.4% | [5] 11.2% | [6] 12.9%
